Structures can show the parent of a compound that is named as a salt.

What all share (assay): cell proliferation relative to vehicle (% of vehicle); higher = less growth inhibition
What all share (details): 72 h

Assay [1] relates to U2932 TK216-resistant clone 2. Put shortly:
(§1)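 Parental U2932 cells (ABC-DLBCL) and two clones made resistant to an ETS-targeting agent by almost a year of repeated exposure were treated for 72 h with 348 targeted inhibitors at 500 nM or 50 nM. MTT was then applied for 4 h, the reaction was stopped with 25% SDS, and absorbance was measured on a Cytation 3. Values express proliferation as percent of proliferating cells compared with DMSO vehicle.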

Assay [2] has as its system U2932 TK216-resistant clone 3. Put shortly:
as §1

Assay [3] deals with U2932 parental. Put shortly:
as §1

With `CC(O)(CS(=O)(=O)c1ccc(F)cc1)C(=O)Nc1ccc(C#N)c(C(F)(F)F)c1` (centres undefined) [Bicalutamide], the cell proliferation in assay [1] (50 nM) is 109; in assay [1] (500 nM), 104; in assay [2] (50 nM) it was 103; in assay [2] (500 nM), 97.8; in assay [3] (50 nM), 102; in assay [3] (500 nM) it was 96.5.

On to `COc1ccc(C[C@H]2NC[C@H](O)[C@H]2OC(C)=O)cc1` [Anisomycin], for which the cell proliferation in assay [1] (50 nM) turned out to be 55.2; in assay [1] (500 nM), 25.4; in assay [2] (50 nM), 69; in assay [2] (500 nM), 29.3; in assay [3] (50 nM), 66.9; in assay [3] (500 nM) it was 20.5.

`Cc1sc2c(c1C)C(c1ccc(Cl)cc1)=N[C@@H](CC(=O)OC(C)(C)C)c1nnc(C)n1-2`: the cell proliferation in assay [1] (50 nM) was determined as 91; in assay [1] (500 nM), 58.9; in assay [2] (50 nM), 77.2; in assay [2] (500 nM) it was 57.4; in assay [3] (50 nM), 92.1; in assay [3] (500 nM), 55.1.

Turning to `Cn1cc(C2=C(c3cn(C4CCN(Cc5ccccn5)CC4)c4ccccc34)C(=O)NC2=O)c2ccccc21`, the cell proliferation in assay [1] (50 nM) is 110; in assay [1] (500 nM) it was 103; in assay [2] (50 nM) it was 99.8; in assay [2] (500 nM), 97.1; in assay [3] (50 nM), 103; in assay [3] (500 nM) it was 107.

Take `O=S(=O)(CC1CS1)c1ccc(Oc2ccccc2)cc1` (centres undefined): the cell proliferation in assay [1] (50 nM) stood at 102; in assay [1] (500 nM), 97.6; in assay [2] (50 nM) it was 98.2; in assay [2] (500 nM), 104; in assay [3] (50 nM), 95.5; in assay [3] (500 nM), 99.7.

As for `COc1cc2c(cc1OC)C1CC(=O)C(CC(C)C)CN1CC2` (centres undefined) [Tetrabenazine (Xenazine)], the cell proliferation in assay [1] (50 nM) worked out at 101; in assay [1] (500 nM), 96.2; in assay [2] (50 nM) it was 106; in assay [2] (500 nM), 107; in assay [3] (50 nM) it was 103; in assay [3] (500 nM), 93.2.

As for `C/C(=C\c1csc(C)n1)[C@@H]1C[C@@H]2O[C@@H]2CCC[C@H](C)[C@H](O)[C@@H](C)C(=O)C(C)(C)[C@@H](O)CC(=O)O1` [Epothilone A], the cell proliferation in assay [1] (50 nM) came to 12.4; in assay [1] (500 nM), 10; in assay [2] (50 nM), 7.03; in assay [2] (500 nM) it was 9.75; in assay [3] (50 nM), 9.49; in assay [3] (500 nM) it was 10.1.

Take `O=C(O)C(=O)c1cn(Cc2ccccc2)c2ccc(-c3ccc(OC(F)(F)F)cc3)cc12` [Tiplaxtinin (PAI-039)]: the cell proliferation in assay [1] (50 nM) was 99.5; in assay [1] (500 nM) it was 93.1; in assay [2] (50 nM), 100; in assay [2] (500 nM), 98.5; in assay [3] (50 nM), 102; in assay [3] (500 nM), 99.3.

For the compound `CC1=C(O)C(=O)C=C2C1=CC=C1[C@@]2(C)CC[C@@]2(C)[C@@H]3C[C@](C)(C(=O)O)CC[C@]3(C)CC[C@]12C` [Celastrol], the cell proliferation was 77.9 in assay [1] (50 nM); 18.8 in assay [1] (500 nM); 85 in assay [2] (50 nM); 27.8 in assay [2] (500 nM); 80.6 in assay [3] (50 nM); 24.1 in assay [3] (500 nM).

For `N[C@@H]1C[C@H]1c1ccccc1` [Tranylcypromine (2-PCPA) HCl], the cell proliferation stood at 108 in assay [1] (50 nM); 107 in assay [1] (500 nM); 111 in assay [2] (50 nM); 102 in assay [2] (500 nM); 101 in assay [3] (50 nM); 100 in assay [3] (500 nM).

`Cn1c(CCCC(=O)O)nc2cc(N(CCCl)CCCl)ccc21` [Bendamustine HCl]: the cell proliferation in assay [1] (50 nM) was 111; in assay [1] (500 nM) it was 108; in assay [2] (50 nM), 102; in assay [2] (500 nM) it was 102; in assay [3] (50 nM), 99.3; in assay [3] (500 nM) it was 90.2.

With `O=C(O)CCCc1ccc(N(CCCl)CCCl)cc1` [Chloroambucil], the cell proliferation was determined as 101 in assay [1] (50 nM); 99.4 in assay [1] (500 nM); 98.4 in assay [2] (50 nM); 101 in assay [2] (500 nM); 99.7 in assay [3] (50 nM); 98.7 in assay [3] (500 nM).

Take `CC(=O)OC(C)(C)/C=C/C(=O)[C@](C)(O)[C@H]1[C@H](O)C[C@@]2(C)[C@@H]3CC=C4[C@H](C[C@H](O)C(=O)C4(C)C)[C@]3(C)C(=O)C[C@]12C` [Cucurbitacin B]: the cell proliferation in assay [1] (50 nM) is -2.74; in assay [1] (500 nM), -3.79; in assay [2] (50 nM), 0.167; in assay [2] (500 nM) it was -2.48; in assay [3] (50 nM), -0.672; in assay [3] (500 nM), -0.512.

In the case of `O=P1(NCCCl)OCCCN1CCCl` (centres undefined) [Ifosfamide], the cell proliferation is 108 in assay [1] (50 nM); 107 in assay [1] (500 nM); 102 in assay [2] (50 nM); 103 in assay [2] (500 nM); 103 in assay [3] (50 nM); 93.4 in assay [3] (500 nM).

For the origin of these results see the supplement of paper PMC13172266.
